Measured values taken from PubChem BioAssay (NCATS).
Inconclusive results are not listed. Activity calls are given as the source filed them. Calls follow the shape of the dose curve; as a rule, active = well fitted inhibition curve with a large enough effect; inconclusive = small, poorly fitted or top-dose-only effect; inactive = flat fitted curve, though single readings scatter.

Target: Calcium and integrin-binding protein 1 (Homo sapiens) (UniProt Q99828)
Test: Primary qHTS for Identification of Calcium Integrin Binding Protein 1 (CIB1) Competitor (AID 1508620); also: top concentration of the series differs between compounds
Details: CIB1-GST / FITC-alphaIIb peptide fluorescence polarization; series mostly up to 114 µM; activity change, negative = inhibition: at the top concentration
In short: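 Fluorescence polarization competition: GST-tagged CIB1 (1 uM final) preincubated with compound 15 min at room temperature, then FITC-labelled alphaIIb peptide (100 nM final) added. After 15 min at room temperature, polarization read at Ex 480/Em 540.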
% is scaled to controls: 0 for no effect and ±100 for the full control effect.

Chain of Calcium and integrin-binding protein 1 (Homo sapiens) (Q99828 whole entry, looked up): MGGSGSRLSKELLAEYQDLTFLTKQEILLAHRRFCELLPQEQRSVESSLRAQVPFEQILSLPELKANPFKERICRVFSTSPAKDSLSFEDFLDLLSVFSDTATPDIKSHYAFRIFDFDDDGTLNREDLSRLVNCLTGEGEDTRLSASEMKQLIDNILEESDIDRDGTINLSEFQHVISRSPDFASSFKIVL

| SMILES | activity change, negative = inhibition | Potency |
| --- | --- | --- |
| Cc1ccc(-c2cn3c4c(sc3n2)CCCC4)cc1 | 5.63% (inactive) |  |
| C=C1CC[C@@H](O)[C@]2(C)C[C@H]3OC(=O)C(=C)[C@H]3CC12 (some centres not stated) | 4.06% (inactive) |  |
| CCC(C)C(=O)O[C@H]1[C@H](O)[C@@]2(COC(C)=O)C(CC1(C)C)C1=CCC3[C@@]4(C)CC[C@H](O[C@@H]5O[C@H](C(=O)O)[C@@H](O)[C@H](O)[C@H]5O)[C@@](C)(CO)C4CC[C@@]3(C)[C@]1(C)C[C@@H]2O (some centres not stated) | -5.06% [at 30.2 µM] (inactive) |  |
| C=CC(C)(C)C12CC3C(=O)N4C(CC5(C(C)(C)C=C)c6ccccc6NC45)C(=O)N3C1Nc1ccccc12 (configuration not stated) | 1.8% [at 57.7 µM] (inactive) |  |
| C=C1/C(=C/C=C2\CCC[C@@]3(C)C2CCC3[C@H](C)/C=C/[C@@H](O)C2CC2)C[C@@H](O)C[C@@H]1O (some centres not stated) | -1.17% (inactive) |  |
| O=C([C@@H](Cc1cccc(C(F)(F)F)c1)NS(=O)(=O)c1cc(F)c2c(c1)CCNC2)N1CCCC1 | 4.36% (inactive) |  |
| CNC(C)C(=O)NC(C(=O)N1CCCC1C(=O)Nc1snnc1-c1ccccc1)C1CCCCC1 (configuration not stated) | 7.54% (inactive) |  |
| C=C1CCC2[C@](C)(CCC[C@@]2(C)C=O)[C@H]1CC/C(C)=C/CO (some centres not stated) | -0.479% (inactive) |  |
| C=C1CC[C@H]2C(=C)CC[C@H]3C(=C)C(=O)O[C@@H]3[C@@H]12 | -18.3% (inactive) |  |
| C=C1C(=O)O[C@@H]2[C@H]1CC[C@H](C)[C@]1(CCC(=O)O1)C2(C)O (some centres not stated) | -5.76% (inactive) |  |
| C=C1C(=O)O[C@@H]2[C@H]1CC(=O)[C@H](C)[C@@](O)(C(=O)/C=C/C)[C@H]2OC(=O)C(C)CC (some centres not stated) | -10.3% [at 57.7 µM] (inactive) |  |
| COc1ccc(-n2c(SCCCN3C(=O)c4cccc5cccc(c45)C3=O)nnc2-c2ccncc2)cc1 | -5.93% (inactive) |  |
| COC1CC/C=C(\C)C(=O)Nc2cc(O)cc(c2)CC(C)CC(OC)C(O)C(C)/C=C(\C)C1OC(N)=O (configuration not stated) | -0.733% [at 57.7 µM] (inactive) |  |
| CC(C)(O)C1CC(=O)C2(C)C(CCC3(C)C(c4ccoc4)OC(=O)C4OC432)C12CCC(=O)OC2 (configuration not stated) | -12.8% [at 57.7 µM] (inactive) |  |
| COc1cc(O)cc(/C=C/c2cccc(O)c2)c1 | 3.13% (inactive) |  |
| C[C@@H]1COCCN1c1cc(=O)n2c(n1)N(Cc1cncc(Cl)c1)[C@H](C(F)(F)F)CC2 |  | inactive |
| O=C(c1ccc(F)cc1)N1CCCC(c2nc(-c3ccc(F)cc3)no2)C1 (configuration not stated) | 0.958% (inactive) |  |
| COc1ccc(S(=O)(=O)n2cnc3cc(C)c(C)cc32)cc1 | -2.76% (inactive) |  |
| Cc1[nH]c2ccccc2c1CCNCc1ccc(/C=C/C(=O)NO)cc1 | -5.64% (inactive) |  |

| SMILES | activity change, negative = inhibition | Potency |
| --- | --- | --- |
| CC(=O)OC1C(=O)C2C3OCC4=C3[C@@](C)(CC[C@@H]4O)CC[C@]2(C)[C@H]1C(C)C (some centres not stated) | 5.28% [at 57.7 µM] (inactive) |  |
| CC1CCC/C=C/C(=O)c2c(O)cc(O)cc2CC(=O)O1 (configuration not stated) | -13% (inactive) |  |
| C/C=C/C=C/C(=O)O[C@@H]1C=C2COC(=O)[C@]2(O)[C@@]2(C)CCCC(C)(C)[C@H]12 | 4.68% [at 57.7 µM] (inactive) |  |
| Cc1ccc(CNc2ncnc3ccc(-c4ccc(CO)o4)cc23)o1 | -1.87% (inactive) |  |
| NC(=O)c1cnc(N[C@@H]2CCCC[C@@H]2N)nc1Nc1cccc(-n2nccn2)c1 | 1.49% [at 57.7 µM] (inactive) |  |
| NC(=O)c1cccc2[nH]c(-c3ccc(C4CCCN4)cc3F)nc12 (configuration not stated) | 4.4% (inactive) |  |
| CC(=O)c1c(C)cc2cccc(O)c2c1O[C@@H]1O[C@H](CO)[C@@H](O)[C@H](O)[C@H]1O | 4.84% [at 57.7 µM] (inactive) |  |
| O=C(NC[C@H]1CN(c2ccc(N3CCOCC3=O)cc2)C(=O)O1)c1ccc(Cl)s1 | 3.2% (inactive) |  |
| C=C1C(=O)O[C@@H]2[C@H]1CCC(C)=C(CCC(=O)O)[C@@]2(C)O | -4.13% (inactive) |  |
| CC1(C)C2CCC(CO[C@@H]3O[C@H](CO[C@@H]4OC[C@](O)(CO)[C@H]4O)[C@@H](O)[C@H](O)[C@H]3O)C1C2 (some centres not stated) | -0.0035% [at 57.7 µM] (inactive) |  |
| Cc1ccc(OC[C@H](O)[C@H](C)NC(C)C)c2c1CCC2 | 2.64% (inactive) |  |
| COC1C=C(C)C(O)(CO)C2(C)CCCC(C)(C)C12 (configuration not stated) | 0.514% (inactive) |  |
| CCC(C)C(=O)O[C@H]1[C@@H](OC(=O)c2ccoc2)C[C@](C)(O)[C@]23OC(C)(C)[C@H](C[C@H](OC(=O)c4ccoc4)[C@]12COC(C)=O)[C@H]3OC(C)=O (some centres not stated) | 2.07% [at 30.2 µM] (inactive) |  |
| CCC/C=C/c1cc2c(C=O)c(O)c(CC=C(C)C)cc2o1 | -14.8% (inactive) |  |
| COC(=O)c1ccnc(-c2cc(C(=O)Nc3ccc(C4(N)CC4)cc3)ccn2)c1 | -1.96% (inactive) |  |
| O=C(Nc1ccnc(NC(=O)C2CC2)c1)c1c(Cl)cccc1Cl | -0.791% (inactive) |  |
| C=C1/C(=C/C=C2\CCC[C@]3(C)[C@@H]([C@H](C)CC[C@@H](O)C(C)(C)O)CC[C@@H]23)C[C@@H](O)C[C@@H]1O | -4.64% (inactive) |  |
| C=C(C)C1CC(O)C(C)C12CC(O)C1(C)OC1C2O (configuration not stated) | -1.09% (inactive) |  |
